CCT chaperon mod = cytosolic chaperonin activity modulation; purified chaperonin ATPase assay, HTRF ADP detection, 30 min; activity change, % (no concentration beside the values), hits read low; actives 0.3% (n = 360,000); in the data active = activity change below about -30%; note: % is set by controls: 0 for no effect and ±100 for the full control effect
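Nucleotide hydrolysis assay: TRiC at 20–40 nM final (set by batch activity) with 10 uM ATP, 30 min at 37 °C, in presence of 76 uM compound. Detection by competitive ADP HTRF, 30 min ambient.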
PINK1 expr mod = changes PINK1 expression; PINK1 immunofluorescence, high-content cytometry, 24 h; Potency, µM (series often up to 76.6 µM), for inactives: at the top dose activation (PINK1 increase), actives largely listed as activators; actives 0.2% (n = 410,000); AID 624263; active = well fitted activation curve with a large enough effect; inconclusive = small, poorly fitted or top-dose-only effect; cell line not stated here; note: potency is the fitted concentration of half-maximal effect; % of control where 0% means no effect; nearly all actives have a fitted effect of over 65% in size
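PINK1 protein, normally rapidly degraded, was detected by immunofluorescence after 24 hour compound treatment of a stable cell line. Titration data (5 concentrations) came from laser-scanning cytometry, with CCCP-treated wells as controls.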
Tb PGK inh = T. brucei PGK inhibition; P07378; PGK/GAPDH coupled, Kinase-Glo luminescence, 60 min; Potency, µM (highest dose often 57.5 µM), without a hit: top-dose activity change, negative = inhibition, most hits filed as inhibitors; actives 0.043% (n = 380,000); AID 602233; note: potency is the fitted concentration of half-maximal effect; % is set by controls: 0 for no effect and ±100 for the full control effect; nearly all actives have a fitted effect of over 60% in size
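Recombinant glycosomal PGK reaction used 1,3-bisphosphoglycerate generated in-well by GAPDH (100nM final) in 100mM TEA pH 7.6, 5mM MgCl2, 0.01% Tween-20. After 60 minutes at room temperature, ATP was read by Kinase-Glo Plus luminescence end-point.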
GLS inh = inhibitors of human glutaminase (GLS); O94925; GLS enzymatic activity, qHTS titration; Potency, µM (titrated, usually from 45.5 µM), for the others: at the top dose activity change, negative = inhibition, most hits filed as inhibitors; actives 0.21% (n = 410,000); note: potency is the fitted concentration of half-maximal effect; % is set by controls: 0 for no effect and ±100 for the full control effect
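Two-point fluorescence kinetic (t0, 30 min RT) for hKGA; glutamate detected via glutamate oxidase–HRP–Amplex Red. Substrate: 1 mM L-glutamine solution; buffer 45 mM KH2PO4, pH 8.2.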
PI4K2A block = blocks human PI4K2A kinase activity. purified PI4K2A, ADP-Glo luminescence, 1 h; stronger effect = lower value. activity change, negative = inhibition, % at 76.9 µM. actives 0.13% (n = 420,000); in the data active = activity change below about -50%; inconclusive = mostly about -30% to -49%;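 note: -100% = wells without enzyme as full effect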
Target sequence (Q9BTU6 whole entry, looked up): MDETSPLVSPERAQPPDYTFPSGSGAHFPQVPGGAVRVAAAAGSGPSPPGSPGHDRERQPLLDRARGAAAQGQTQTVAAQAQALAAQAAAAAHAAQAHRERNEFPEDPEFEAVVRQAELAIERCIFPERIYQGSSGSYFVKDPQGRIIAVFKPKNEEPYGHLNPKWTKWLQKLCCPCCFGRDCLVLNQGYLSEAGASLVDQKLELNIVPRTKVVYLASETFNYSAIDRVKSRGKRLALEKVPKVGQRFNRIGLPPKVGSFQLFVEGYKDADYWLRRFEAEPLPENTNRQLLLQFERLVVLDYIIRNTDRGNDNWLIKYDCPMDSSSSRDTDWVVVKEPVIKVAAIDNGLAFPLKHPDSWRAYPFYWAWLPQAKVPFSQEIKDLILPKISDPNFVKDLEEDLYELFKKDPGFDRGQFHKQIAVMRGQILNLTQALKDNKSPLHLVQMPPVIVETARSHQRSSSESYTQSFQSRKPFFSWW
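PI4K2A activity was measured by ADP-Glo luminescence: enzyme (4 ug/mL stock) and phosphatidylinositol (1.2 mM stock) in Tris pH 7.5/MgCl2/EGTA/Triton X-100 buffer were reacted with ATP (300 microM stock) for one hour at ambient temperature.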
* = called active by the depositor; i = inactive; ? = inconclusive; · = no result given; ! = not active in a repeat; [ ] = dose if it differs, or a comment. Hits are enriched below; roughly 0.78% of the tested compounds scored in any of these assays. Unless noted, calls come from the whole dose curve; as a rule, active = well fitted curve in the direction sought with a large enough effect; inconclusive = small, poorly fitted or top-dose-only effect, or another doubt; inactive = no such curve, though single readings can be large; an effect the other way counts as inactive or inconclusive.

SMILES	CCT chaperon mod	PINK1 expr mod	Tb PGK inh	GLS inh	PI4K2A block
O=C(NC(=O)c1ccccc1O)c1ccc(C(F)(F)F)cc1	-1	32µM*	-1%	7%	13
Cc1ccc(S(=O)(=O)/N=C(/Nc2ccc([N+](=O)[O-])cc2)c2ccccc2)cc1	0	9%	4%	0%	-2
C/C=C(/C)C(=O)Nc1cccc(C2=NOC3(C2)C[C@@H](C(N)=O)N(C(=O)CC(c2ccccc2)c2ccccc2)C3)c1 (some centres undefined)	2	1%	-12%	-7%	1
CCCCN(C(=O)c1ccc(N2C(=O)c3ccccc3C2=O)cc1)c1c(N)n(CC(C)C)c(=O)[nH]c1=O	-2	-1%	-6%	-21%	-2
C=Cc1c(C)c2cc3[nH]c(cc4nc(cc5nc(cc1[nH]2)C(C)=C5CCC(=O)O)C(CCC(=O)O)=C4C)c(C)c3C=C	-4	7%	10µM*	?	?
C/C(=N\N=C1\NC(=O)C(CC(=O)Nc2ccc(Cl)cc2)S1)c1ccco1 (centres undefined)	-8	7%	11%	19%	-3
COc1ccc2cc3[n+](cc2c1O)CCc1cc2c(cc1-3)OCO2	1	0%	·	?	-52*
COCC(=O)Nc1cc(C(=O)NC2CCCc3ccccc32)c2c(c1)nc(-c1ccncc1)n2C (centres undefined)	·	0%	·	·	·
C/C(=N\Nc1ccc(Cl)c(C(=O)O)c1)c1cccc2ccccc12	2	4%	-21%	11µM*	-3
S=c1[nH]nc(COc2ccccc2)n1/N=C/C=C/c1ccccc1	-87*	-2%	-5%	-7%	-5
Cc1cc(C)n(-c2cccc(C(=O)NCC3Cc4cccc(-c5ccccn5)c4O3)c2)n1 (centres undefined)	·	0%	·	·	·
CC(C)C[C@@H]1[C@H](c2ccccc2)OC(=O)N1CCCN1CCCCCC1	·	·	·	·	2
O=C(N/N=C/c1ccc(O)cc1O)/C(=C/c1ccccc1)CCO	-35*	0%	-8%	-12%	3
CN(C)C=Nc1nonc1-c1ccccc1	4	1%	7%	7%	3
CCN1CCCC1CN (centres undefined)	·	·	·	·	0
O=C(NCC1Cc2cc(F)cc(-c3cccnc3)c2O1)c1cnn(-c2ccccc2)c1 (centres undefined)	·	2%	·	·	·
O=C(O)c1cc(O)c2c(c1)[C@H]([C@H]1c3cc(C(=O)O)cc(O)c3C(=O)c3c(O[C@@H]4O[C@H](CO)[C@@H](O)[C@H](O)[C@H]4O)cccc31)c1cccc(OC3O[C@H](CO)[C@@H](O)[C@H](O)[C@H]3O)c1C2=O (some centres undefined)	0	1%	?	?	-64*
O=C(C(=Cc1ccc(F)cc1)c1ccccc1)c1ccc(O)cc1	-2	5%	-8%	11µM*	1
S=c1[nH]nc(-c2ccccc2)n1/N=C/c1cccc(Cl)c1	2	2%	-3%	-15%	3
CCc1ccc(NCc2cc3cc4c(cc3n(CC(=O)Nc3cccc(OC)c3)c2=O)OCO4)cc1	·	0%	7%	10µM*	-5
CCc1nc2cc(C(=O)N3CCCN(C=O)CC3)cc(NC(=O)c3ccccc3OC)c2n1C	·	-1%	·	·	·
CC(=O)/C=C/C=C1/C2CCC(C2)C1(C)C (centres undefined)	·	·	·	·	3
C/C(=N\Nc1ccc(Cl)c(C(=O)O)c1)c1cc2ccccc2o1	0	1%	0%	10µM*	2
CCN(CC)S(=O)(=O)c1ccc(N2CCN(c3ccccc3O)CC2)nc1	0	0%	1%	4%	-1
Cc1occc1C(=O)Nc1cccc(-c2nc(CNC(=O)c3ccc(N4CCCCC4)cc3)c(C)o2)c1	·	1%	·	·	·
SMILES	CCT chaperon mod	PINK1 expr mod	Tb PGK inh	GLS inh	PI4K2A block
CC1OC(Oc2c(-c3cc(O)c(O)c(O)c3)oc3cc(O)cc(O)c3c2=O)C(O)C(O)C1O (centres undefined)	-1	0%	?	42%	-6
O=C(CCNC(=O)C1CCN(S(=O)(=O)c2ccccc2)CC1)NCc1ccc(Cl)cc1	-80*	0%	-1%	-8%	-2
Cc1nc2sc(-c3ccccc3)cc2c(=O)n1-n1cccc1	0	0%	-7%	0%	-1
Cc1ccccc1CNC(=O)c1c(C)oc2c1C1=NCCN1C=N2	·	-2%	-2%	4µM*	0
COc1cccc(C(c2c(C)[nH]n(-c3ccccc3)c2=O)c2c(C)[nH]n(-c3ccccc3)c2=O)c1O	-1	1%	-8%	1%	-51*
COc1ccc(/C=C/C(=O)Nc2ccccc2C(=O)N2CCCC2)cc1	0	·	4%	·	5
